Structures are written as SMILES. Screen size: about 320,000 compounds; about 2,100 (0.66%) were called active. Roughly 53% stayed inconclusive and do not appear here. The call rests on the fitted dose curve; in most records, active means well fitted inhibition curve with a large enough effect in the signal ratio, with a control signal flat (not every such curve was filed as active); inconclusive means small, poorly fitted or top-dose-only effect, or effect the other way, or a change in a side signal; inactive means flat fitted curve, though single readings scatter; the % refers to the signal ratio. Many of the other results were omitted from the sample, so actives are more common in it than they were.
Potency means the concentration at half of the fitted maximal effect.

A short description of this test: qHTS Assay for Lipid Storage Modulators in Drosophila S3 Cells.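 On cell number change: cells counted by Cell Tracker Red CMTPX staining in the red channel.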 On lipid storage change, negative = inhibition: on the % scale 0 is the no-effect control and ±100 the full control effect. Conditions: BODIPY lipid droplet fluorescence, 18-24 h, cells fed with added oleic acid; cell number change: measured here: cell count max response; series mostly up to 46.1 µM; lipid storage change, negative = inhibition: at the top concentration. The procedure, abridged: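 Drosophila S3 cells loaded with oleic acid (400 uM, as added) and compounds at several concentrations; lipid droplets imaged by 488-nm laser-scanning cytometry, 500–530 nm intensity and object ratio to cell channel. Percent activity normalized to 20 uM Triacsin C.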
Background: qHTS replaces the single test concentration by a dilution series.
Regarding `CCN(c1ccccc1)S(=O)(=O)c1ccc2[nH]c(=O)[nH]c2c1`, the “lipid storage change, negative = inhibition” value is 13.3% (inactive) and the cell number change was 8.44%.
In the same order, the values of `CCNC(=S)NNC(=O)c1ccc(=O)n(Cc2ccccc2)c1` are 12.6% (inactive) and 8.31%.
On to `CCC(NS(=O)(=O)c1cccs1)c1ccc(C)cc1` (stereo not drawn), for which the Potency is 0.164 µM (active) and the cell number change came out at 13.3%.
On to `CN(C)c1ccc(/C=C/C(=O)c2ccccc2O)cc1`, for which the “lipid storage change, negative = inhibition” value is -9.67% (inactive).
For the compound `NC(=NCc1ccco1)NC(=O)c1ccccc1`, the Potency was 20.6 µM (active) and the cell number change is 21.8%.
On to `CCc1ccc(CNC(=O)C2Cc3cc(S(=O)(=O)N4CCCC4)ccc3N2C(C)=O)cc1` (stereo not drawn), for which the Potency is 11.6 µM (active) and the cell number change is -14.2%.
As to `Cn1c(=O)c(Nc2ccc(O)cc2)c2c3c(cccc31)C(=O)c1ccccc1-2`, the “lipid storage change, negative = inhibition” value was 2.84% (inactive) and the cell number change worked out at 4.29%.
In the case of `CCOc1cc(S(=O)(=O)NCc2ccccc2)ccc1Br`, the “lipid storage change, negative = inhibition” value is 13.7% (inactive) and the cell number change came to -16.8%.
In the same order, the values of `Cc1ccc2c(c1)S/C(=C/c1ccc[n+](CCO)c1)N2C` are -3.25% (inactive) and 5.41%.
In the same order, the values of `COc1ccc(OC)c(S(=O)(=O)NC2CC2)c1` are -1.21% (inactive) and -2.27%.
In the same order, the values of `O=C(NCc1ccc(N2CCCC2=O)cc1)c1ccc(F)cc1` are 0.839% (inactive) and 1.24%.
Take `CCN(CC)c1ccc(/C=N/NC(=S)NCc2ccccc2)c(O)c1`: the Potency is 11.6 µM (active) and the cell number change was -19.6%.
Regarding `CCCCS(=O)(=O)N1CCCC(C(=O)NCCc2ccccc2)C1` (stereo not drawn), the compound was called inactive and the cell number change is -7.87%.
For the compound `C=CCn1c(=O)c(C(=O)Nc2ccccc2O)c(O)c2ccccc21`, the “lipid storage change, negative = inhibition” value is 6.29% (inactive) and the cell number change was 3.13%.
In the same order, the values of `CC1=Nc2ccccc2N=C(NC(=O)CSC(=S)N2CCCCC2)C1c1ccccc1` (stereo not drawn) are 4.9% (inactive) and 11.1%.
Turning to `COCCNC(=O)C(=O)NCCN1CCOCC1`, the call was inactive and the cell number change is -14.6%.
Regarding `COc1cccc(C(=O)OC2CCCN(C)C2)c1` (stereo not drawn), the Potency is 23.1 µM (active) and the cell number change is -20.8%.
As to `Cc1ccc2nc3c(c(Nc4ccccc4)c2c1)CCC3`, the “lipid storage change, negative = inhibition” value was 3.77% (inactive).
Regarding `CCc1cc(=O)oc2cc(OCC(=O)NCCCN3CCCC3=O)ccc12`, the result was inactive and the cell number change is 3.54%.
Turning to `CC(=O)c1sc2nsc(SCCN3CCCCC3)c2c1N`, the “lipid storage change, negative = inhibition” value was -3.85% (inactive) and the cell number change was 1.58%.
Turning to `CC1CCN(C(CNS(=O)(=O)c2ccccc2)c2ccccc2)CC1` (stereo not drawn), the Potency is 0.461 µM (active) and the cell number change is 12.1%.
`CCOc1ccc(-n2cnnn2)cc1S(=O)(=O)NCCc1ccc(OC)c(OC)c1`: the outcome was inactive.
As to `NC(=O)C(c1ccc(Cl)cc1)c1ncc(C(F)(F)F)cc1Cl` (stereo not drawn), the “lipid storage change, negative = inhibition” value was 20.1% (inactive) and the cell number change turned out to be 6.15%.
In the same order, the values of `O=C(NCC(=O)N(Cc1ccccc1)C(C(=O)NC1CCCC1)c1ccncc1)c1ccco1` (stereo not drawn) are -5.7% (inactive) and -25%.
As to `Cc1ccc2nc(NC(=O)CSc3nnc(C)c(=O)n3N)sc2c1`, the “lipid storage change, negative = inhibition” value is -29.4% (inactive) and the cell number change is 0.333%.
In the same order, the values of `O=C(c1ccc(F)cc1)C1CCN(C(=O)Nc2ccc(F)cc2F)CC1` are 12.9% (inactive) and 14.5%.
For `CC(=O)NC12CC3CC(C1)CC(C(=O)Nc1nc4ccc(F)cc4s1)(C3)C2`, the compound was called inactive and the cell number change was determined as -27.9%.
For the compound `CC(C)CCNC(=O)CN(Cc1ccc2c(c1)OCO2)C(=O)CCC(=O)Nc1ccccn1`, the “lipid storage change, negative = inhibition” value is 11.2% (inactive) and the cell number change was 2.93%.
In the same order, the values of `O=C(NCc1cccnc1)C1CCN(c2ccc(S(=O)(=O)N3CCOCC3)cc2Cl)CC1` are -21.4% (inactive) and 0.843%.
For `C=CCn1c(SCC(=O)NC(=O)c2cccc([N+](=O)[O-])c2)nnc1-c1ccccc1F`, the “lipid storage change, negative = inhibition” value is -0.693% (inactive) and the cell number change turned out to be -9.47%.
Take `COc1ccc(CCCC(=O)NC2CCCCC2)cc1`: the “lipid storage change, negative = inhibition” value is 18.2% (inactive) and the cell number change is 0.276%.
For `CCCNC(=O)Nc1cccc(NC(C)=O)c1`, the “lipid storage change, negative = inhibition” value was -8.89% (inactive) and the cell number change is -9.94%.
For the compound `CCC(C)COC(c1ccccc1)(c1ccccc1)C(Oc1nc(C)cc(C)n1)C(=O)O` (stereo not drawn), the compound was classed as inactive.
On to `CN(Cc1c(F)cccc1Cl)C(=O)c1ccc2ccccc2n1`, for which the compound was called inactive and the cell number change was 19.7%.
Turning to `Cn1c(=O)oc2cc(S(=O)(=O)N3CCCCC3)ccc21`, the compound was classed as inactive and the cell number change is 4.27%.
In the same order, the values of `Cc1cc(C)cc(NC(=O)N2CCCC2C(=O)NCc2ccco2)c1` (stereo not drawn) are “inactive” and 4.2%.
As to `O=C(Nc1nc(-c2ccc(Cl)cc2)cs1)C1=COCCO1`, the Potency is 9.2 µM (active) and the cell number change is -17.4%.
On to `CC(C)N(C(=O)CSc1nnc(NC(=O)c2cccs2)s1)C(C)C`, for which the “lipid storage change, negative = inhibition” value was -9.8% (inactive) and the cell number change is -20.6%.
Take `COc1ccc(CN2CCN(C)CC2)cc1OCc1ccccc1`: the Potency is 18.4 µM (active) and the cell number change is -3.92%.
As for `COc1cccc(CNC(=O)CCC2CCCN(C(=O)c3cc(C)on3)C2)c1` (stereo not drawn), the “lipid storage change, negative = inhibition” value was 3.38% (inactive) and the cell number change is 6.95%.
In the same order, the values of `O=C(c1cccc([N+](=O)[O-])c1)N(c1ccccn1)c1ccccn1` are -6.93% (inactive) and 2.68%.
For the compound `O=C(NC(=S)NCc1cccnc1)c1cc2ccccc2o1`, the “lipid storage change, negative = inhibition” value is 4.99% (inactive) and the cell number change was -19.5%.
With `CCOCCOc1cccc(C(=O)NC(C)c2ccc3ccccc3c2)c1` (stereo not drawn), the Potency was 13 µM (active) and the cell number change was found to be -6.8%.
For the compound `O=C1[C@@H]2Cc3c([nH]c4ccccc34)C(c3ccc([N+](=O)[O-])cc3)N2C(=O)CN1C1CC1` (stereo partly drawn), the “lipid storage change, negative = inhibition” value is 12.4% (inactive) and the cell number change was 5.54%.
On to `COc1ccc(OC)c(NC(=O)CN(Cc2ccc(Cl)cc2)S(C)(=O)=O)c1`, for which the “lipid storage change, negative = inhibition” value is -6.37% (inactive) and the cell number change was 1.52%.
As to `COc1cc2c(cc1NC(=O)c1ccc(C(C)(C)C)cc1)CCCC2`, the Potency was 16.4 µM (active) and the cell number change is -19.1%.

Source of the values: PubChem BioAssay AID2685 (National Center for Advancing Translational Sciences (NCATS), 2010).
